From the supplement of paper PMC13392028
Over roughly 4,100 sequences, “RBNS R-value (6-mer enrichment in protein-bound RNA vs input library)” has its median near 0.99; the highest 2% begin near 1.4. The list comes from a sample in which the highest values are over-represented; it also holds similar and randomly drawn sequences.

Tested on: PfIESI-1 RRM domain (Plasmodium falciparum ortholog aa 875-1232, GST fusion)
Assay: RBNS R-value (6-mer enrichment in protein-bound RNA vs input library) (ratio); higher = stronger binding preference; the methods of the paper give 50 / 100 / 500 nM protein instead
Protocol: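 RNA Bind-n-Seq: recombinant GST-tagged IESI-1 RRM domain was incubated at room temperature with a random 40-nt in vitro transcribed RNA library at 250, 500 or 1000 nM protein. Bound RNA was pulled down on glutathione beads and sequenced. R-value is the enrichment of each 6-mer in the bound RNA relative to the input library. Each 6-mer sits inside the random 40-mer context, not as an isolated oligo. Values are replicate 1 only.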

Row | Sequence | RBNS R-value (protein concentration: 250 nM) | RBNS R-value (protein concentration: 500 nM) | RBNS R-value (protein concentration: 1000 nM)
1 | CCCUGU | 0.962 | 0.898 | 0.981
2 | GGAUAG | 1.02 | 0.975 | 0.995
3 | UGGAUU | 0.95 | 0.939 | 0.974
4 | AUAAUG | 0.87 | 0.985 | 0.875
5 | GCACCC | 1.5 | 1.26 | 1.33
6 | UCGGGG | 1.04 | 0.984 | 1.05
7 | UCGACU | 0.956 | 0.919 | 0.936
8 | CGAUAC | 1.04 | 1.03 | 1.02
9 | GAUGUG | 1.53 | 1.65 | 1.36
10 | CAUUAA | 0.748 | 0.797 | 0.751
11 | CUUAUA | 0.758 | 0.723 | 0.711
12 | AGAUUU | 1.17 | 1.26 | 1.16
13 | GAGAAA | 1.41 | 1.55 | 1.45
14 | UGCGAC | 1.06 | 1 | 1
15 | CAUCAC | 0.917 | 0.894 | 0.935
16 | CAUUCG | 1.02 | 0.992 | 1.04
17 | AGAGAG | 1.19 | 1.25 | 1.24
18 | CAUGCA | 0.934 | 0.914 | 0.92
19 | AUAUGA | 1.1 | 1.23 | 1.07
20 | UAUGUC | 0.791 | 0.772 | 0.81
21 | ACCCGU | 1.24 | 1.12 | 1.19
22 | AAAAAU | 1.07 | 1.29 | 1.16
23 | GCGAAU | 1.01 | 1.07 | 1.04
24 | AGGAUA | 0.981 | 1.03 | 1.01

Row | Sequence | RBNS R-value (protein concentration: 250 nM) | RBNS R-value (protein concentration: 500 nM) | RBNS R-value (protein concentration: 1000 nM)
25 | GGAUCC | 1.04 | 0.978 | 1.05
26 | AGAGUC | 1.01 | 1.03 | 1.05
27 | GGAUAC | 1.01 | 0.991 | 0.995
28 | GUUGAC | 1.01 | 0.99 | 1.02
29 | UCUCGA | 1.01 | 1 | 1.04
30 | CACCCA | 1.42 | 1.26 | 1.31
31 | AGUGAC | 1.02 | 1.05 | 1.03
32 | ACGAGU | 1.04 | 1.06 | 1.02
33 | GGCACA | 1.05 | 1.05 | 1.04
34 | AUGAUA | 1.84 | 2.08 | 1.63
35 | AGUAGG | 0.965 | 0.969 | 1.02
36 | AAAAAA | 1.25 | 1.51 | 1.36
37 | CCCGGU | 1.22 | 1.12 | 1.21
38 | GAUUUC | 1.71 | 1.74 | 1.52
39 | GCCAUA | 0.918 | 0.859 | 0.881
40 | CAUGCC | 1.04 | 0.974 | 1.05
41 | UAGAAU | 1.06 | 1.14 | 1.06
42 | UGAUGC | 2.31 | 2.42 | 1.91
43 | UGACAU | 1.14 | 1.14 | 1.12
44 | CAAUGC | 0.943 | 0.936 | 0.955
45 | AAACGG | 1.06 | 1.07 | 1.08
46 | AGAGAA | 1.34 | 1.48 | 1.37
47 | GUAAUA | 0.77 | 0.864 | 0.803
48 | GGGGUG | 1.1 | 1.02 | 1.07

Row | Sequence | RBNS R-value (protein concentration: 250 nM) | RBNS R-value (protein concentration: 500 nM) | RBNS R-value (protein concentration: 1000 nM)
49 | UUGUCA | 0.891 | 0.887 | 0.9
50 | AUCUGA | 1.24 | 1.3 | 1.19
51 | AGAUAG | 0.998 | 1.07 | 1.04
52 | GCCCGC | 1.24 | 1.09 | 1.2
53 | GCCCGG | 1.38 | 1.2 | 1.31
54 | CUUGAA | 1.1 | 1.09 | 1.1
55 | UGAUAA | 1.67 | 1.89 | 1.54
56 | UGUCAG | 0.921 | 0.924 | 0.976
57 | AGAGAC | 1.18 | 1.21 | 1.17
58 | UUUGAU | 2.39 | 2.62 | 1.95
59 | CGAUUA | 1.05 | 1.11 | 1.04
60 | CGGGGA | 1.15 | 1.1 | 1.16
61 | GACACG | 1.13 | 1.1 | 1.12
62 | CAUUGC | 0.987 | 0.973 | 0.976
63 | GGCACC | 1.38 | 1.2 | 1.29
64 | AAAAUA | 0.851 | 1.05 | 0.927
65 | GCCUGC | 1.12 | 1 | 1.06
66 | GCUUGC | 1.01 | 0.943 | 0.985
67 | UUUGAC | 1.17 | 1.15 | 1.12
68 | AAAUGA | 1.42 | 1.6 | 1.38
69 | UGAAAA | 1.16 | 1.3 | 1.22
70 | UAUGCA | 0.846 | 0.862 | 0.85
71 | CUUGAU | 2.01 | 2.15 | 1.74
72 | CCAUGG | 1.07 | 1.01 | 1.07

Row | Sequence | RBNS R-value (protein concentration: 250 nM) | RBNS R-value (protein concentration: 500 nM) | RBNS R-value (protein concentration: 1000 nM)
73 | AAUUGA | 1.37 | 1.52 | 1.31
74 | UGUGAU | 1.55 | 1.73 | 1.39
75 | CCCGAA | 1.44 | 1.33 | 1.35
76 | ACCGAG | 1.34 | 1.24 | 1.25
77 | UAUGAG | 0.911 | 0.958 | 0.958
78 | GCAUGC | 1.01 | 0.974 | 1
79 | CGAUCA | 0.917 | 0.906 | 0.977
80 | AGCGGC | 1.05 | 1.03 | 1.01
81 | CGAAAA | 1.17 | 1.28 | 1.23
82 | UAUUUA | 0.769 | 0.744 | 0.736
83 | GAUUGC | 1.7 | 1.68 | 1.42
84 | AGAAUA | 1.03 | 1.18 | 1.1
85 | GAUCGC | 0.972 | 0.958 | 0.975
86 | AUGCGU | 0.924 | 0.929 | 0.959
87 | CCUCCG | 1.07 | 1.01 | 1.07
88 | AAAUAG | 0.904 | 1.06 | 0.986
89 | UUGACG | 1.14 | 1.1 | 1.07
90 | GAGUGC | 1.09 | 1.01 | 1.04
91 | UAUUGG | 0.864 | 0.848 | 0.873
92 | GCCCGU | 1.17 | 1.07 | 1.13
93 | CCCGGG | 1.56 | 1.3 | 1.42
94 | CCUGAG | 1.47 | 1.26 | 1.34
95 | CAAAUC | 0.911 | 0.973 | 0.983
96 | AGAGUG | 1.09 | 1.09 | 1.05

Row | Sequence | RBNS R-value (protein concentration: 250 nM) | RBNS R-value (protein concentration: 500 nM) | RBNS R-value (protein concentration: 1000 nM)
97 | AAGGUA | 0.941 | 1.01 | 0.987
98 | CAUGAG | 1.06 | 1.07 | 1.07
99 | AUUUGU | 0.92 | 0.975 | 0.913
100 | GAAAAU | 1.12 | 1.29 | 1.19
101 | GAUUUU | 1.78 | 1.92 | 1.53
102 | ACCCGC | 1.29 | 1.17 | 1.23
103 | CCGAUU | 1.34 | 1.3 | 1.23
104 | UCCUGU | 0.873 | 0.838 | 0.868
105 | AGAUUC | 1.19 | 1.22 | 1.17
106 | GGCUGG | 1.06 | 1 | 1.08
107 | UUAUUA | 0.766 | 0.749 | 0.734
108 | CGAUGC | 1.26 | 1.22 | 1.18
109 | UAAUCC | 0.907 | 0.864 | 0.872
110 | CGAUGU | 1.13 | 1.16 | 1.09
111 | ACUGAU | 1.89 | 2.06 | 1.65
112 | CUGAUC | 1.29 | 1.27 | 1.2
113 | CGAGAA | 1.52 | 1.53 | 1.43
114 | UUAUGC | 0.832 | 0.799 | 0.831
115 | CUCUAC | 0.858 | 0.793 | 0.813
116 | UUUGAA | 0.988 | 1.05 | 1.05
117 | CAUUCC | 1.04 | 0.997 | 1.05
118 | CUCGAG | 1.38 | 1.28 | 1.27
